Laboratory results reported in PubChem BioAssay.
Calls of active or inactive are those of the source. Unless noted, no rule for the calls is given here.

Tests used:
[1] = compound effects on lung adenocarcinoma cell viability – A549, calcein-AM fluorescence, 48 h, basal, profiling panel (AID 1162); conditions: higher = more signal; also: test concentration not given here
[2] = compound effects on differentiated 3T3-L1 adipocyte viability – cell-based, 3T3-L1 adipocytes, calcein-AM fluorescence, 48 h, basal, profiling panel (AID 1163); conditions: 3T3-L1 adipocytes viability, higher = more signal; also: test concentration not given here
[3] = compound effects on hepatocellular carcinoma cell viability – HepG2, calcein-AM fluorescence, 48 h, basal, profiling panel (AID 1164); conditions: higher = more signal; also: test concentration not given here
[4] = compound effects on multiple myeloma cell viability – MM1S, calcein-AM fluorescence, 48 h, basal, profiling panel (AID 1165); conditions: higher = more signal; also: test concentration not given here
[5] = calcein-AM signal in unstimulated myeloma cells – cell-based, calcein-AM fluorescence, 48 h, PK04 Diversity Set, profiling panel (AID 1166); conditions: RPMI8226 myeloma viability, higher = more signal;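 also: cells grown under basal conditions without added stimulus; test concentration not given here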
[6] = JC-1 mitochondrial signal, unstimulated HepG2 cells – cell-based, JC-1 fluorescence, 24 h, 100 nL compound, profiling panel (AID 1167); conditions: HepG2 mitochondrial potential, higher = more signal; also: test concentration not given here
[7] = JC-1 mitochondrial signal, unstimulated adipocytes – cell-based, JC-1 fluorescence, 3T3-L1 adipocytes, 24 h, 100 nL compound, profiling panel (AID 1168); conditions: JC-1 mitochondrial fluorescence, higher = more signal, called active from +8 up or from −8 down; also: test concentration not given here
[8] = JC-1 mitochondrial signal, unstimulated myeloma cells – cell-based, JC-1 fluorescence, RPMI8226, 24 h, 100 nL compound, profiling panel (AID 1169); conditions: JC-1 mitochondrial potential fluorescence, higher = more signal; also: test concentration not given here
[9] = JC-1 mitochondrial signal, unstimulated MM1S myeloma – cell-based, JC-1 fluorescence, 24 h, 100 nL compound, profiling panel (AID 1170); conditions: MM1S mitochondrial potential, higher = more signal; also: test concentration not given here
[10] = resazurin metabolic signal in A549 cells – cell-based, resazurin fluorescence, 24 h, PK04 Diversity Set, profiling panel (AID 1171); conditions: A549 viability, higher = more signal, called active from +8 up or from −8 down; also: test concentration not given here
[11] = resazurin metabolic signal in HepG2 cells – cell-based, resazurin fluorescence, 24 h, PK04 Diversity Set, profiling panel (AID 1172); conditions: HepG2 viability, higher = more signal; also: test concentration not given here
[12] = budding yeast growth changes without added modifier – OD600, strain BY4716, 24 h, basal condition, primary screen (AID 1173); conditions: S. cerevisiae BY4716 growth, OD600, 24 h; higher = more signal, called active from +8 up or from −8 down
[13] = viability profiling in MM1S myeloma cells – cell-based, resazurin fluorescence, basal, 24 h, PK04 Diversity Set, profiling panel (AID 1174); conditions: higher = more signal, called active from +8 up or from −8 down; also: test concentration not given here
[14] = target: Dihydroorotate dehydrogenase (quinone), mitochondrial (Plasmodium falciparum (isolate 3D7)) (UniProt Q08210); test: inhibition of P. falciparum DHODH – biochemical, C-terminal His tag, absorbance 600 nm, primary screen (AID 1175); conditions: PfDHODH enzyme, DCIP absorbance 600 nm; higher = more signal, called active from +8 up or from −8 down;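 also: recombinant parasite enzyme with a five histidine tag at its C terminus; test concentration not given here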
Dihydroorotate dehydrogenase (quinone), mitochondrial (Plasmodium falciparum (isolate 3D7)), sequence (Q08210 whole entry, looked up): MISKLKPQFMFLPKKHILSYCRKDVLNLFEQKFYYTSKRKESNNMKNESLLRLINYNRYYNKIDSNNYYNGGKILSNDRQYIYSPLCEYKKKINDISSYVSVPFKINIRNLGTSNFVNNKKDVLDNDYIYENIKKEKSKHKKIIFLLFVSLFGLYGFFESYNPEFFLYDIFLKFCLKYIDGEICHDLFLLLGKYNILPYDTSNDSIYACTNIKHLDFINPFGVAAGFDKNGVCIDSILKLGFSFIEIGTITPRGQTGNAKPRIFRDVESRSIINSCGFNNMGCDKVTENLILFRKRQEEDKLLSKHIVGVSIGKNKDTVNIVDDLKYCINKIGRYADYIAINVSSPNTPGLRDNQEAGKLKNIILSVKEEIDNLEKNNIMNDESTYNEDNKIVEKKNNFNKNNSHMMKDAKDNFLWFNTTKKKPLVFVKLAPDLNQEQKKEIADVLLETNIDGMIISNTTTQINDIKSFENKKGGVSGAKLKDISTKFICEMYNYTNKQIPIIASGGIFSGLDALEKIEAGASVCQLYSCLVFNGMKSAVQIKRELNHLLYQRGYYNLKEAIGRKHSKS

[15] = inhibition of PAO1 biofilm formation – strain PAO1, LB-PBS medium, absorbance 600 nm, primary screen (AID 1176); also: test concentration not given here; conditions: P. aeruginosa PAO1 growth/biofilm, A600, 12 h; higher = more signal
[16] = growth modulation of vineyard yeast isolate – strain RM11-1a, OD600, basal, 24 h, primary screen (AID 1177);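 also: cultures grown under basal conditions with no added stressor; test concentration not given here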; conditions: S. cerevisiae RM11-1a growth, OD600, 24 h; higher = more signal, called active from +8 up or from −8 down
[17] = growth of efflux-deficient E. coli DRC39 – strain DRC39, OD650, 24 h, E. coli filamentation inducers, primary screen (AID 1178);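 also: growth measured as culture turbidity by optical density at 650 nm; test concentration not given here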; conditions: E. coli DRC39 acrAB, higher = more signal, called active from +8 up or from −8 down
[18] = growth of efflux-deficient E. coli DRC39 – strain DRC39, OD650, 48 h, E. coli filamentation inducers, primary screen (AID 1179);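 also: screen aims at cell division blockers that make cells filament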; conditions: E. coli DRC39 delta-acrAB growth, higher = more signal, called active from +8 up or from −8 down
[19] = viability profiling in RPMI8226 myeloma cells – cell-based, resazurin fluorescence, basal, 24 h, PK04 Diversity Set, profiling panel (AID 1180); conditions: higher = more signal;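 also: RPMI8826 multiple myeloma cell line at 5000 cells per well; test concentration not given here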
[20] = target: E3 ubiquitin-protein ligase XIAP (Homo sapiens) (UniProt P98170); test: small molecules binding XIAP protein – biophysical, small-molecule microarray, fluorescence 635 nm, primary screen (AID 1181); conditions: higher = more signal;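 also: score merges 667 nm emission and signal to noise over triplicate slides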
E3 ubiquitin-protein ligase XIAP (Homo sapiens), sequence (P98170 whole entry, looked up): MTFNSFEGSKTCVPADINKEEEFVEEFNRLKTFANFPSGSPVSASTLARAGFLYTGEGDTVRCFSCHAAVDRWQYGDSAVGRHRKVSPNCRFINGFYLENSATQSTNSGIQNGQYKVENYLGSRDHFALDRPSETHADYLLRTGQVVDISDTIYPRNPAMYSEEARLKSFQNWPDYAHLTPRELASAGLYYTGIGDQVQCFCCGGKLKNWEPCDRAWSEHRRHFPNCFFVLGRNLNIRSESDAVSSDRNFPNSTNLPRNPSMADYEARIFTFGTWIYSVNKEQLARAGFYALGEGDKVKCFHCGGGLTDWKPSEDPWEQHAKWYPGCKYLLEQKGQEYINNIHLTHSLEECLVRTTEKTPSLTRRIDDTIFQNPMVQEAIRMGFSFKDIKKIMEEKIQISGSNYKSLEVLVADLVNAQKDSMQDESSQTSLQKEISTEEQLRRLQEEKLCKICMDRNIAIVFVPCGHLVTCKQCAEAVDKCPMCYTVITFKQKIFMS

| Compound | z-score [1] | z-score [2] | z-score [3] | z-score [4] | z-score [5] | z-score [6] | z-score [7] | z-score [8] | z-score [9] | z-score [10] | z-score [11] | z-score [12] | z-score [13] | composite z-score [14] | z-score [15] | z-score [16] | z-score [17] | z-score [18] | z-score [19] | composite z-score [20] |
| --- | --- | --- | --- | --- | --- | --- | --- | --- | --- | --- | --- | --- | --- | --- | --- | --- | --- | --- | --- | --- |
| COC(=O)[C@@]1(Cc2ccc(F)cc2)[C@H]2c3cc(C(=O)N4CCCC4)n(CCF)c3C[C@H]2CN1C(=O)c1ccccc1 | -0.719 | 0.251 | 0.426 | -1.04 | -0.374 | 1.98 | -0.000991 (inactive) | -0.0725 | 0.26 | 0.763 (inactive) | -0.282 | -0.273 (inactive) | -0.547 (inactive) | -0.41 (inactive) | 0.84 (inactive) | 0.24 (inactive) | -0.239 (inactive) | -0.311 (inactive) | -0.185 | -0.233 |
| C=CCN1C(=O)[C@@]2(O[C@@H](CCO)[C@H]([Si](C)(C)c3ccc(OC)cc3)[C@H]2C)c2cc(N3C(=O)c4ccccc4Oc4ccccc43)ccc21 | -3.02 | -0.428 | -4.76 | -2.94 | -4.12 | -2.97 | 1.07 (inactive) | -1.1 | -2.33 | -4.55 (inactive) | -6.08 | -0.0065 (inactive) | -8.62 (active) | 0.614 (inactive) | 1.95 (inactive) | 3.35 (inactive) | 2.24 (inactive) | 1.9 (inactive) | -6.24 | -0.172 |
| COCCOC(=O)N1C(=O)[C@@]2(c3cc(C#CCC(C(=O)OC)C(=O)OC)ccc31)[C@H](c1ccc(OCCO)cc1)N1[C@H](c3ccccc3)[C@H](c3ccccc3)OC(=O)[C@H]1[C@@H]2C(=O)N1CCN(c2ncccn2)CC1 | -0.828 | 1.2 | -0.709 | -0.0585 | -1.07 | -0.49 | 0.436 (inactive) | -0.262 | -1.53 | 1.83 (inactive) | 1.27 | 0.588 (inactive) | -0.199 (inactive) | 1.35 (inactive) | 2.06 (inactive) | 1.82 (inactive) | 0.362 (inactive) | -0.108 (inactive) | 0.262 | -0.22 |
| CC(C)CNC(=O)[C@@H]1c2ccccc2C(=O)N(Cc2cc(F)cc(C(F)(F)F)c2)[C@H]1c1ccc(CO)cc1 | 2.21 | -0.979 | 1.37 | -0.215 | 0.857 | 2.31 | 0.299 (inactive) | -0.137 | 0.205 | 0.317 (inactive) | 0.564 | -0.874 (inactive) | 0.895 (inactive) | 0.369 (inactive) | 0.801 (inactive) | -0.604 (inactive) | 1.84 (inactive) | 1.42 (inactive) | 1.16 | 0.0651 |
| COCC(=C=CC[C@H](O)c1ccc(OCCO)cc1)C[C@H](O)COCc1ccccc1 | 0.542 | 1.24 | 0.115 | -0.26 | 0.249 | 1.07 | -0.801 (inactive) | -0.245 | -0.748 | 0.925 (inactive) | 0.993 | -1.49 (inactive) | 1.18 (inactive) | -0.95 (inactive) | 0.33 (inactive) | -1.3 (inactive) | 0.979 (inactive) | 0.921 (inactive) | 1.51 | -0.0238 |
| CC(C)(C)OC(=O)CC[C@]1(C(=O)O)N=C(c2ccc(OCCCO)cc2)O[C@H]1c1ccccc1 | -0.078 | 0.155 | -0.0903 | 0.55 | -0.135 | 0.367 | 0.721 (inactive) | -0.0713 | -0.513 | 0.16 (inactive) | 1.29 | -0.739 (inactive) | 0.904 (inactive) | -14.3 (active) | -0.76 (inactive) | -0.279 (inactive) | 0.419 (inactive) | 1.3 (inactive) | 1.65 | -0.0594 |
| C=CC[C@H](OC(=O)Nc1ccc(OC)cc1)c1ccc(O)c2ccccc12 | -1.39 | -1.07 | -3.1 | -2.8 | -4.26 | -2.68 | -1.05 (inactive) | -1.02 | -2.15 | -0.745 (inactive) | -0.878 | -16.7 (active) | -6.07 (inactive) | -7.13 (inactive) | 1.82 (inactive) | -20 (active) | 0.852 (inactive) | 0.148 (inactive) | -4.15 | -0.0872 |
| CCCc1cccc(=O)o1 | -0.996 | 0.369 | -0.133 | 0.25 | -0.316 | -0.147 | 0.72 (inactive) | -0.417 | -0.773 | 0.366 (inactive) | 0.866 | 0.68 (inactive) | 0.821 (inactive) | -0.661 (inactive) | 0.353 (inactive) | -0.243 (inactive) | -0.161 (inactive) | 0.846 (inactive) | 0.819 | -0.0721 |
